# Several values for one entry are separate records, joined by “and”; a condition that tells them apart may be missing. Identical values can stand only once. Inconclusive results are not listed. Where a call stands in place of a potency, no number is given. Activity calls are given as the source filed them. The call rests on the fitted dose curve; in most records, active means well fitted inhibition curve with a large enough effect; inconclusive means small, poorly fitted or top-dose-only effect; inactive means flat fitted curve, though single readings scatter.
# Assay: P-glycoprotein substrates identified in KB-8-5-11 adenocarcinoma cell line, qHTS therapeutic library screen (AID 1346987); further: nearly all actives have a fitted effect of over 65% in size
# Conditions: KB-8-5-11 (P-gp overexpressing) viability, CellTiter-Glo, 72 h; series mostly up to 44.5 µM
# Text: The ATP-binding cassette transporters P-glycoprotein (P-gp) is known to limit brain penetration of many chemotherapy drugs. […] As such, we developed a high-throughput screen (HTS) to identify substrates of P-gp from a series of chemical libraries including the National Center for Advancing Translational Sciences Pharmaceutical Collection NPC, 2,816 compounds), testing a total of 10,804 compounds, most of which have known mechanisms of action. We used the CellTiter-Glo viability assay to test library compounds against the parental KB-3-1 human cervical adenocarcinoma cell line and the colchicine-selected sub-line KB-8-5-11 that over-expresses P-gp. KB-8-5-11 cells were also tested in the presence of a P-gp inhibitor (tariquidar) to assess reversability of transporter-mediated resistance. Of the tested compounds, a total of 90 P-gp substrates were identified including 55 newly identified P-gp substrates. Substrates were confirmed using an orthogonal killing assay against HEK-293 cells transfected with P-gp. As exemplars, we confirmed that […] (cyclin-dependent kinase inhibitor); AT9283, (Janus kinase 2/3 inhibitor); ispinesib (kinesin spindle protein inhibitor); gedatolisib (PKI-587, phosphoinositide 3-kinase/mammalian target of rampamycin inhibitor); GSK-690693 (AKT inhibitor); and KW-2478 (heat shock protein 90 inhibitor) were substrates , and direct ATPase stimulation was assessed. ABCG2 was also found to confer high levels of resistance to AT9283, GSK-690693 and gedatolisib, while ispinesib, AT7519 and KW-2478 were weaker substrates.
# The HeLa derivative cell line, KB-3-1, and its colchicine-selected, P-gp-overexpressing subline, KB-8-5-11 were maintained in DMEM with 10% FCS and Pen/Strep with glutamine at 37 degree C in 5% CO2. For KB-8-5-11 cells, colchicine was added to the medium at a concentration of 100 ng/mL. HEK-293 cells transfected with empty vector (pcDNA) or vector containing human ABCB1 (MDR-19) or ABCG2 (R-5) have been described previously (Robey, Lin, Qiu, Chan & Bates, 2011) and were maintained in EMEM supplemented with 10% FCS, Pen/Strep and glutamine with 2 mg/ml G418 to select for the expression of the transporter. Cultures were confirmed to be free of mycoplasma infection using the MycoAlert Mycoplasma Detection Kit (Lonza, Walkersville, MD). For the screen, assay medium was identical to culture medium except for KB-8-5-11 where colchicine was excluded from the medium.
# All cell lines were plated into 1536-well plates at 500 cells/well in 5 uL media. Compounds were then pinned in dose-response using a 1536-head pin tool (Kalypsis, San Diego, CA) and plates were incubated at 37 degree C in 5% CO2 for an additional 72 h. CellTiter-Glo reagent (Promega) was dispensed into the wells, incubated for 5 min and luminescence was read on a ViewLux instrument (Perkin-Elmer). Cytotoxic compounds were defined as those that yielded a curve class of -1.1, -1.2, -2.1, -2.2, -2.3, or -2.4, a maximum response of >50% and an AC50 of < 10 uM. Cherry-picked hits from screening analysis were tested with both the KB pair of cell lines, and the pcDNA (empty vector control) and MDR-19 (P-gp overexpressing) pair were tested, in the absence and presence of tariquidar.
# Potency means the concentration at half of the fitted maximal effect.
row,Compound,Potency
1,O=C(O)CCc1ccc(NCc2cccc(Oc3ccccc3)c2)cc1,inactive
2,C/C(=C\C(=O)Nc1ccccc1C(=O)O)c1ccc2ccccc2c1,inactive
3,Cc1ccc(N(CC2=NCCN2)c2cccc(O)c2)cc1,inactive
4,NCCCC(N)(C(=O)O)C(F)F (stereo not given),inactive
5,CN[C@@H](C)C(=O)N[C@H]1CCCC[C@H]2CC[C@@H](C(=O)N[C@@H](c3ccccc3)c3cn(CCCCc4ccc(CCCCn5cc([C@@H](NC(=O)[C@@H]6CC[C@@H]7CCCC[C@H](NC(=O)[C@H](C)NC)C(=O)N76)c6ccccc6)nn5)cc4)nn3)N2C1=O,inactive
6,CC(c1cc2ccccc2s1)N(O)C(N)=O (stereo not given),inactive
7,CO[C@@H]1[C@H](N(C)C(=O)c2ccccc2)C[C@H]2O[C@]1(C)n1c3ccccc3c3c4c(c5c6ccccc6n2c5c31)C(=O)NC4,1.48 µM (active) and 1.3 µM (active)
8,COc1ccc(-c2ccc3c(N4CCOC[C@H]4C)nc(N4CCOC[C@H]4C)nc3n2)cc1CO,0.0132 µM (active)
9,CNC(=O)c1ccccc1Sc1ccc2c(/C=C/c3ccccn3)n[nH]c2c1,18.4 µM (active) and 7.31 µM (active)
10,COc1ccc([C@@H]2CC(=O)c3c(O)cc(O[C@@H]4O[C@H](CO[C@@H]5O[C@@H](C)[C@H](O)[C@@H](O)[C@@H]5O)[C@@H](O)[C@H](O)[C@@H]4O)cc3O2)cc1O,inactive
11,Nc1ncnc2nc(-c3ccc(N4CCOCC4)nc3)cc(-c3cccc(Br)c3)c12,inactive
12,O=C1CCCC2=C1C(c1[nH]ncc1Cl)N=C(Nc1nc3ccccc3o1)N2 (stereo not given),inactive
13,CCN(CC)CCCC(C)Nc1nc(C)cc(Nc2ccc3nc(C)cc(N)c3c2)n1 (stereo not given),inactive
14,Cc1cc(C=c2sc3nc4ccccc4n3c2=O)c(C)n1-c1ccccc1,inactive
15,Cc1cnc(Nc2ccc(OCCN3CCCC3)cc2)nc1Nc1cccc(S(=O)(=O)NC(C)(C)C)c1,inactive
16,CNC(=O)c1ccc(N2C(=S)N(c3ccc(C#N)c(C(F)(F)F)c3)C(=O)C2(C)C)cc1F,inactive
17,CCC(C)n1ncn(-c2ccc(N3CCN(c4ccc(OC[C@H]5CO[C@](Cn6cncn6)(c6ccc(Cl)cc6Cl)O5)cc4)CC3)cc2)c1=O (stereo not given in full),inactive
18,COCCNCCCn1c(C(=O)CF)c(-c2ccc(C)cc2)c2c(N)ncnc21,inactive
19,Cc1csc(NC(=O)c2sc3nc4c(c(C(F)(F)F)c3c2N)CCC4)n1,inactive
20,CCCC(CCC)C(=O)O,inactive

row,Compound,Potency
1,O=S(=O)(N=Cc1c(O)ccc2ccccc12)c1cccs1,inactive
2,O=NN(CCCl)C(=O)NCCCl,inactive
3,Cc1cc(Nc2nc(N[C@@H](C)c3ncc(F)cn3)ncc2Cl)n[nH]1,16.6 µM (active) and 1.03 µM (active)
4,CS(=O)(=O)Oc1ccc2c(NC(N)=O)c(C(=O)c3ccc(Cl)cc3Cl)oc2c1,inactive
5,Cc1[nH]c(=O)c(C#N)cc1-c1ccc2nccn2c1,inactive
6,CC(=O)Oc1ccccc1C(=O)O,inactive
7,CC(C)C[C@H](NC(=O)[C@@H](O)[C@H](N)Cc1ccccc1)C(=O)O,23.5 µM (active)
8,NC(=O)c1ccc(-c2nc(-c3ccc4c(c3)OCCO4)c(-c3ccccn3)[nH]2)cc1,inactive
9,CC[C@@H](C)[C@H](NC(=O)[C@H](CC1CCCCC1)NC(=O)c1ccno1)C(=O)N1CCC2(CCc3ccccc32)CC1,inactive
10,CCCS(=O)(=O)Nc1ccc(F)c(C(=O)c2c[nH]c3ncc(-c4ccc(Cl)cc4)cc23)c1F,inactive
11,Cc1cnc(NC(=O)C2=C(O)c3ccccc3S(=O)(=O)N2C)s1,inactive
12,N#CC[C@H](C1CCCC1)n1cc(-c2ncnc3[nH]ccc23)cn1,26.4 µM (active)
13,CC(=O)NC(C)c1ccc(Oc2ccc(OC(C)C)cc2)cc1 (stereo not given),inactive
14,COc1cc(F)c(F)c(Nc2ccc(I)cc2F)c1NS(=O)(=O)C1(C[C@H](O)CO)CC1,inactive
15,c1ccc([C@H]2CN3CCSC3=N2)cc1,inactive
16,COc1ccc(CCN2CCN(CCCc3ccccc3)CC2)cc1OC,inactive
17,O=C(Nc1ccc(F)c(C(F)(F)F)c1)Nc1nnc(-c2ccncc2)s1,inactive
18,O=C1CCC(N2C(=O)c3ccccc3C2=O)C(=O)N1 (stereo not given),inactive
19,O=C(NOC[C@H](O)CO)c1ccc(F)c(F)c1Nc1ccc(I)cc1F,inactive
20,C[C@H](NC(=O)Cc1cc(F)cc(F)c1)C(=O)N[C@@H]1C(=O)N(C)c2ccccc2-c2ccccc21,inactive

# From PubChem BioAssay (NCATS)
